Results filed as inconclusive are left out. Unmarked numbers belong to inactive results. Some of the results follow. The source made the active and inactive calls. Unless noted, calls follow the shape of the dose curve; as a rule, active = well fitted curve in the direction sought with a large enough effect; inconclusive = small, poorly fitted or top-dose-only effect, or another doubt; inactive = no such curve, though single readings can be large; an effect the other way counts as inactive or inconclusive.
Key:
[1] = molecular target: Bile acid receptor (Homo sapiens) (UniProt Q96RI1); assay: qHTS assay for small molecule antagonists of farnesoid X receptor signaling (AID 588526; calls by dose curve; also: % is scaled to controls: 0 for no effect and ±100 for the full control effect)
Chain of Bile acid receptor (Homo sapiens) (Q96RI1 whole entry, looked up): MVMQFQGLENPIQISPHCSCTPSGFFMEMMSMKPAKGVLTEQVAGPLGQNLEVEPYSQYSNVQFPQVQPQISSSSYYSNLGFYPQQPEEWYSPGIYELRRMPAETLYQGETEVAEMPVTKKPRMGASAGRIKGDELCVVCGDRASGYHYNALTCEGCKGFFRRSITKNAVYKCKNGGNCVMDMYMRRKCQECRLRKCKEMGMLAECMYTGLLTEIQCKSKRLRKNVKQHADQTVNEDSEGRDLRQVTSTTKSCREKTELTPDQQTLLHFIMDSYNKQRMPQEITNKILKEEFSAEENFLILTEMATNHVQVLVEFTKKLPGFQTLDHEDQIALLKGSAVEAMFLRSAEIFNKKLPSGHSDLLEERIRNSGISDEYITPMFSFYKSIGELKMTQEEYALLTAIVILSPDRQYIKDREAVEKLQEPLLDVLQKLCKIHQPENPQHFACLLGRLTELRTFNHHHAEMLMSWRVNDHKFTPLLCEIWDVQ
How it was run: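 Concentration-response titrations were fitted to the Hill equation for half-maximal inhibition and maximal response, with data normalised to 50 uM chenodeoxycholic acid and DMSO control wells. Cells: FXR-UAS-bla HEK293T, dialyzed FBS.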

[2] = molecular target: Peroxisome proliferator-activated receptor delta (Homo sapiens) (UniProt Q03181); assay: qHTS assay for small molecule antagonists of peroxisome proliferator-activated receptor delta signaling (AID 588535; active = well fitted inhibition curve with a large enough effect in the signal ratio, with a control signal flat, not every such curve was filed as active; the % refers to the signal ratio)
Chain of Peroxisome proliferator-activated receptor delta (Homo sapiens) (Q03181 whole entry, looked up): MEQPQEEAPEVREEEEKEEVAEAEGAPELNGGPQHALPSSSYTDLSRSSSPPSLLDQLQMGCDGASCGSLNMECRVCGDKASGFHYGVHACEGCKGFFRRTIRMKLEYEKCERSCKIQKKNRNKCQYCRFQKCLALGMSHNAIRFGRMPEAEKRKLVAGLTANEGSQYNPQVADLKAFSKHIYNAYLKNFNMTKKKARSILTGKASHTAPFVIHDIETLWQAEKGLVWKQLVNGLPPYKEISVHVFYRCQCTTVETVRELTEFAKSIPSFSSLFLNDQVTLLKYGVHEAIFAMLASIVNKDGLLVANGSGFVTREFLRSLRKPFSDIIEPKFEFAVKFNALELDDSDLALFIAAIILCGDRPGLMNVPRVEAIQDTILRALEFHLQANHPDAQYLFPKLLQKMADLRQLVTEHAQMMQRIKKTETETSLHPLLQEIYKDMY
How it was run: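 Reporter: UAS-bla under PPAR-delta response element, HEK293T host. Medium: 2% charcoal/dextran FBS. Dosing: titration, 18 hrs, 37 C. Detection: CCF4, 2 hrs RT, 405 ex/460 and 530 em.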

[3] = molecular target: Thyroid hormone receptor beta (Homo sapiens) (UniProt P10828); assay: qHTS assay for small molecule antagonists of thyroid hormone receptor beta signaling (AID 588547; active = well fitted inhibition curve with a large enough effect in the signal ratio, with a control signal flat, not every such curve was filed as active; the % refers to the signal ratio;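 also: cells stimulated with 0.4 nM T3 agonist during compound exposure; series mostly up to about 77 µM; % is scaled to controls: 0 for no effect and ±100 for the full control effect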); details: TR-UAS-bla HEK293, beta-lactamase ratio, antagonist mode, 18 h
Chain of Thyroid hormone receptor beta (Homo sapiens) (P10828 whole entry, looked up): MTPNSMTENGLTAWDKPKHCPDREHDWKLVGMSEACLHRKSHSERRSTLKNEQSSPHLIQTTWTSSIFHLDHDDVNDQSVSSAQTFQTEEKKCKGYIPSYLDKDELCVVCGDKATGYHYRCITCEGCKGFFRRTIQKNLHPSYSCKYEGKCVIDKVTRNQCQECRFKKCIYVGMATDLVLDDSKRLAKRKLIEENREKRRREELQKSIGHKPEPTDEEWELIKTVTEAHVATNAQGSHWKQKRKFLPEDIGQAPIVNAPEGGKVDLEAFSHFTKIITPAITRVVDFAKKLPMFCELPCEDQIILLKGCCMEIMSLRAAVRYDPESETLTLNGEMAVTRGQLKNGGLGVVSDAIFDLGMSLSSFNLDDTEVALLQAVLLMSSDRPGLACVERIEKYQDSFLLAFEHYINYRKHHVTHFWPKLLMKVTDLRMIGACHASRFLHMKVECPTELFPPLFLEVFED
How it was run: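 TR-UAS-bla GripTite HEK293 cells in 2% charcoal/dextran FBS medium were preincubated 4 h at 37 C, given compound (0.59 nM to 92 uM) plus 0.4 nM T3 (final) for 18 h, then CCF4 for 2 h at RT; Hill fit gave IC50.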

[4] = qHTS assay for small molecule agonists of the antioxidant response element (ARE) signaling pathway (AID 651741; active = well fitted activation curve with a large enough effect in the signal ratio; the % refers to the signal ratio; also: potency is read from the fitted curve at half-maximal effect; as to activation: % of control where 0% means no effect)
How it was run: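 Compounds in DMSO are pinned onto HepG2 ARE-bla cells (2,000/well) that were preincubated 5 h; plates stay 16 h at 37 C, then beta-lactamase activity is detected with LiveBLAzer B/G substrate by fluorescence.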

[5] = qHTS assay for small molecule activators of the nuclear factor-kappa B (NF-kB) signaling pathway (AID 651749; active = well fitted activation curve with a large enough effect in the signal ratio; the % refers to the signal ratio; also: potency is read from the fitted curve at half-maximal effect; as to activation: series mostly up to about 77 µM; % of control where 0% means no effect); details: NF-kB-bla ME-180 cells, beta-lactamase FRET ratio, 16 h; activation: stronger effect = higher value
How it was run: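 Screening used 2,000 ME-180 reporter cells per well exposed to pinned compound (23 nL) or DMSO; after 16 hr at 37C, beta-lactamase expression under NF-kB control was assessed through FRET.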

[6] = molecular target: Glucocorticoid receptor (Homo sapiens) (UniProt P04150); assay: qHTS assay for small molecule antagonists of glucocorticoid receptor signaling (AID 588533; active = well fitted inhibition curve with a large enough effect in the signal ratio, with a control signal flat, not every such curve was filed as active; the % refers to the signal ratio;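 also: cells stimulated with 2 nM dexamethasone as agonist; % is scaled to controls: 0 for no effect and ±100 for the full control effect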)
Chain of Glucocorticoid receptor (Homo sapiens) (P04150 whole entry, looked up): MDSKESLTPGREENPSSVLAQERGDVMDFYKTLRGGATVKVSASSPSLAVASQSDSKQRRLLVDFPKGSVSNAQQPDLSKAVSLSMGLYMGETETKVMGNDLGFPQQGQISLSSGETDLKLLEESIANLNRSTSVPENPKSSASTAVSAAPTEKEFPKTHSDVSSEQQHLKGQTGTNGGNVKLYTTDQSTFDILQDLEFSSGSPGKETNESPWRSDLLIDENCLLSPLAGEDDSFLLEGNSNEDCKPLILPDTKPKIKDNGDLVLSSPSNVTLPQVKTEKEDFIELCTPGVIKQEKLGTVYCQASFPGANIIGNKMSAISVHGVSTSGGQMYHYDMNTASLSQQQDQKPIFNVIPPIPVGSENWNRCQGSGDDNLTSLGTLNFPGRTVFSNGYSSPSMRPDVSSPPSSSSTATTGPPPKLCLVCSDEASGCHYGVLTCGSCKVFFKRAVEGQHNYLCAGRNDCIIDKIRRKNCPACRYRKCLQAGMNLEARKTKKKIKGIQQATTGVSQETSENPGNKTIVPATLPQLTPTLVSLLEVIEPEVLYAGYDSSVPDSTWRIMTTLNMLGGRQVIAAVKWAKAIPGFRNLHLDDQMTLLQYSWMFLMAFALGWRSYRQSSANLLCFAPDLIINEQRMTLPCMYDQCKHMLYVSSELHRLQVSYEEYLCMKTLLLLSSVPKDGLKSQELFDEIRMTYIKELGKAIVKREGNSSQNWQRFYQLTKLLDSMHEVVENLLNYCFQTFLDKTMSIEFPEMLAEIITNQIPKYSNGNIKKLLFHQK
How it was run: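 Antagonist-mode qHTS: compound titrations added to GRE-bla HeLa cells, then dexamethasone 2 nM final; 18 h, 37 C. CCF4 FRET fluorescence normalized to dexamethasone and DMSO; IC50 from Hill fit.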

[7] = molecular target: Vitamin D3 receptor (Homo sapiens) (UniProt P11473); assay: qHTS for Inhibitors of the vitamin D receptor (VDR): Hit Validation in Primary Screen (AID 602199); details: VDR-coactivator inhibition assay, qHTS confirmation; also: potency is read from the fitted curve at half-maximal effect
Chain of Vitamin D3 receptor (Homo sapiens) (P11473 whole entry, looked up): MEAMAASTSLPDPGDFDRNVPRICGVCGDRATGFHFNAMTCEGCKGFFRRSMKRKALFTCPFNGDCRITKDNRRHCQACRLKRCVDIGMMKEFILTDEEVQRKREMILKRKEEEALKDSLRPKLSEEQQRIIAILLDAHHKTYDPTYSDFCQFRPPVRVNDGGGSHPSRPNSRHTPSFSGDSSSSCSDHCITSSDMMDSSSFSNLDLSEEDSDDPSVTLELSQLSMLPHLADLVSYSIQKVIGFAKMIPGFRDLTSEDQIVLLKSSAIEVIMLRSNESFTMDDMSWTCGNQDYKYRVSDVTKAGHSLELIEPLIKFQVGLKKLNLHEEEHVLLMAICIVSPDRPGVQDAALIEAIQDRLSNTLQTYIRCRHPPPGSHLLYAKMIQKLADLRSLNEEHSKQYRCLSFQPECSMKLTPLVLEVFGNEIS
How it was run: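 Fluorescence polarization assay of VDR binding to Alexa 647-labelled SRC2-3 coactivator peptide: 800nM VDR with 5uM LG19078 agonist, compounds, 2 h at room temperature, read Ex 620 nm/Em 688 nm.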

[8] = qHTS for Inhibitors of the vitamin D receptor (VDR): Hit Validation using a Texas Red Assay (AID 602201); also: potency is read from the fitted curve at half-maximal effect
How it was run: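 Fluorescence polarization (Ex 595/Em 615 nm) of Texas Red (7 nM) with 1.5 uM VDR-LBD and LG19078 (final concentrations). Compounds were incubated for 2 hours at room temperature.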

[9] = qHTS for Inhibitors of the vitamin D receptor (VDR): Hit Validation using a Cytotoxicity Assay (AID 602204); also: nearly all actives have a fitted effect of over 75% in size
How it was run: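 Cytotoxicity counterscreen measuring cellular ATP by CellTiter-Glo luminescence. Cells (20,000/well) plated 4 hours before compound addition, then exposed for 18 hours. Cycloheximide at high concentration as positive control, DMSO as negative.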

SMILES: CC(COc1ccc(C(C)(C)C)cc1)OS(=O)OCCCl (stereo not given)
- Potency [1]: inactive
- Potency [2]: inactive
- activity change % (negative = inhibition) [3]: -14.9%
- Potency [4]: 27.3 µM (active)

SMILES: C=CCOc1nc(OCC=C)nc(OCC=C)n1
- Potency [2]: inactive
- activity change % (negative = inhibition) [3]: 11.9%
- activation [5]: 0.86%

SMILES: Cc1ccc2c(c1)C(=O)OC2=O
- Potency [6]: inactive
- Potency [2]: inactive
- activity change % (negative = inhibition) [3]: -5.6%

SMILES: CCCCCCC(O)CCCCCCCCCCC(=O)OC (stereo not given)
- Potency [6]: inactive
- Potency [2]: inactive
- activity change % (negative = inhibition) [3]: -2.76%
- Potency [4]: inactive
- activation [5]: -0.158%

SMILES: CC(C)C(=O)OC(=O)C(C)C
- Potency [6]: inactive
- Potency [2]: inactive
- activity change % (negative = inhibition) [3]: 8.71%

SMILES: CCCCCCCCCCCCN
- Potency [6]: inactive
- Potency [2]: inactive
- activity change % (negative = inhibition) [3]: -7.43%
- Potency [4]: inactive
- activation [5]: -1.82%

SMILES: CN(C)N=Nc1ccc2nc[nH]c2c1
- Potency [7]: 10.6 µM (active)
- Potency [8]: inactive

SMILES: COC(=O)c1ccc(I)cc1S(=O)(=O)NC(=O)Nc1nc(C)nc(OC)n1
- Potency [6]: inactive
- activity change % (negative = inhibition) [3]: -17%
- Potency [4]: inactive

SMILES: CS(=O)(=O)c1ccc(Cl)cc1
- Potency [6]: inactive
- activity change % (negative = inhibition) [3]: -10.2%
- Potency [4]: inactive

SMILES: O=c1oc(=O)c2cc3c(=O)oc(=O)c3cc12
- Potency [2]: inactive
- activity change % (negative = inhibition) [3]: -2.54%
- Potency [4]: inactive
- activation [5]: -1.97%

SMILES: O=[N+]([O-])c1c(NCCO)cc(Sc2nc3ccccc3s2)c2nonc12
- Potency [7]: 3.36 µM (active)

SMILES: CCCCC(CC)COC(=O)CS (stereo not given)
- activity change % (negative = inhibition) [3]: 1.03%
- activation [5]: 1.76%

SMILES: O=c1cc(CO)oc(C(Nc2cccc(C(F)(F)F)c2)c2ccccn2)c1O (stereo not given)
- Potency [7]: 16.8 µM (active)
- Potency [8]: inactive
- Potency [9]: inactive

SMILES: S=C([S-])NCCNC(=S)[S-].[Mn+2]
- Potency [6]: inactive
- activity change % (negative = inhibition) [3]: -12.7%

SMILES: CCCCCOC(=O)COc1cc(N2C(=O)C3=C(CCCC3)C2=O)c(F)cc1Cl
- activity change % (negative = inhibition) [3]: 4.65%

SMILES: CCCCCCC(C)OC(=O)COc1nc(F)c(Cl)c(N)c1Cl (stereo not given)
- activation [5]: 3.49%

SMILES: Cc1ccc(O)c(NC(=O)CCS(=O)(=O)c2nc(-c3ccc4c(c3)OCO4)cc(C(F)(F)F)n2)c1
- Potency [7]: 14.1 µM (active)
- Potency [8]: 28.2 µM (active)

SMILES: C=C(C)C(=O)OCCC[Si](Cl)(Cl)Cl
- Potency [6]: inactive
- Potency [2]: inactive
- activation [5]: -0.259%

SMILES: O=C(CCN1CCc2ccccc2C(O)(c2ccccc2)C1)c1ccc2c(c1)OCCO2 (stereo not given)
- Potency [7]: 10.6 µM (active)
- Potency [8]: inactive

SMILES: CCNc1nc(NC(C)CC)nc(OC)n1 (stereo not given)
- Potency [6]: inactive
- Potency [4]: inactive

SMILES: O=C(Nc1nc(-c2ccncc2)cs1)C1COc2ccccc2O1 (stereo not given)
- Potency [7]: 2.82 µM (active)
- Potency [8]: 7.08 µM (active)

SMILES: C=CCCCCCCCCCC
- Potency [2]: inactive
- Potency [4]: inactive

SMILES: CCCOC(=O)NCCCN(C)C
- activity change % (negative = inhibition) [3]: 1.87%
- Potency [4]: inactive

SMILES: CCOC(=O)N1CCN(C(c2cccnc2)c2ccc3cccnc3c2O)CC1 (stereo not given)
- Potency [7]: 7.52 µM (active)

SMILES: C=CC(=O)OCCOCC(CC)(COCCOC(=O)C=C)COCCOC(=O)C=C
- Potency [4]: 30.6 µM (active)

SMILES: CCNc1nc(N)nc(Cl)n1
- Potency [2]: inactive
- activity change % (negative = inhibition) [3]: -8.97%
- Potency [4]: inactive

SMILES: CC1(C)C(=O)N(Br)C(=O)N1Cl
- activity change % (negative = inhibition) [3]: -12%
- activation [5]: -2.38%

SMILES: O=C(Cl)c1cccc(C(=O)Cl)c1
- Potency [6]: inactive
- Potency [2]: inactive
- activity change % (negative = inhibition) [3]: -4.29%
- Potency [4]: inactive

SMILES: CCN(Cc1c(F)cccc1Cl)c1c([N+](=O)[O-])cc(C(F)(F)F)cc1[N+](=O)[O-]
- Potency [2]: inactive
- activity change % (negative = inhibition) [3]: -17.5%

SMILES: C[C@]12CC[C@@H]3c4ccc(O)cc4CC[C@H]3[C@@H]1CC[C@H]2O
- activity change % (negative = inhibition) [3]: -9.59%
- Potency [4]: inactive

SMILES: O=C(Nc1ccccc1)c1cc(Cl)ccc1O
- Potency [4]: 5.45 µM (active)
- activation [5]: 4.05%

SMILES: Nc1ccc(Nc2ccccc2)cc1
- Potency [6]: inactive
- Potency [4]: 30.6 µM (active)
- activation [5]: 0.195%

SMILES: S=C(S)NCCNC(=S)S
- Potency [6]: inactive
- activity change % (negative = inhibition) [3]: -7.47%

SMILES: CN(C)c1ccc(C(c2ccccc2)c2ccc(N(C)C)cc2)cc1
- activity change % (negative = inhibition) [3]: 13.2%
- activation [5]: 5.79%

SMILES: OCCOCCOCCOCCOCCO
- Potency [2]: inactive
- activity change % (negative = inhibition) [3]: -16.4%
- Potency [4]: inactive

SMILES: c1cc2ccc3ccc4ccc5cccc6c(c1)c2c3c4c56
- Potency [4]: 21.7 µM (active)
- Potency [5]: 39.8 µM (active)

SMILES: COC(=O)c1sc(-c2ccc(C(C)(C)C)cc2)cc1NC(=O)/C=C/C(=O)O
- Potency [7]: 11.9 µM (active)

SMILES: Oc1ccc(Nc2ccccc2)cc1
- Potency [6]: inactive
- activity change % (negative = inhibition) [3]: -3.3%
- Potency [4]: 24.3 µM (active)
- activation [5]: -2.8%

SMILES: Brc1ccc(Oc2ccc(Br)cc2)cc1
- Potency [2]: inactive
- activity change % (negative = inhibition) [3]: 11%
- Potency [4]: inactive

SMILES: CCOC(=O)c1sc(NC(=O)CSc2nc(C)cc(C(F)(F)F)n2)c(C#N)c1C
- Potency [7]: 11.9 µM (active)

SMILES: Clc1nc(Cl)c(Cl)c(Cl)c1Cl
- Potency [6]: inactive
- Potency [2]: inactive
- activity change % (negative = inhibition) [3]: -13.1%
- Potency [4]: 17.2 µM (active)
- activation [5]: -1.8%

SMILES: COc1ccc(CS(=O)/C(Cl)=C(/Cl)C(=O)Nc2ccc(OC)nc2)cc1 (stereo not given)
- Potency [7]: 5.97 µM (active)
- Potency [9]: 2.59 µM (active)
